# Assay results as given in article PMC7862700, “An all-to-all approach to the identification of sequence-specific readers for epigenetic DNA modifications on cytosine”.
# Tests used:
# Assay in all cases: DAPPL (digital affinity profiling via proximity ligation, sequencing); 10 mM Tris-HCl pH 7.5, 50 mM NaCl, 1 mM DTT, 4% glycerol, room temperature, 30 min; GST-TFs on glutathione beads, 16-mer random dsDNA library, 0.1% formaldehyde crosslink after washing; high values mean tight binding
# FLI1 = target: T1, FLI1 (Homo sapiens, UniProt Q01543 1-452); conditions: protein: recombinant; tags: N-terminal GST; dsDNA, one strand shown
# T1 sequence: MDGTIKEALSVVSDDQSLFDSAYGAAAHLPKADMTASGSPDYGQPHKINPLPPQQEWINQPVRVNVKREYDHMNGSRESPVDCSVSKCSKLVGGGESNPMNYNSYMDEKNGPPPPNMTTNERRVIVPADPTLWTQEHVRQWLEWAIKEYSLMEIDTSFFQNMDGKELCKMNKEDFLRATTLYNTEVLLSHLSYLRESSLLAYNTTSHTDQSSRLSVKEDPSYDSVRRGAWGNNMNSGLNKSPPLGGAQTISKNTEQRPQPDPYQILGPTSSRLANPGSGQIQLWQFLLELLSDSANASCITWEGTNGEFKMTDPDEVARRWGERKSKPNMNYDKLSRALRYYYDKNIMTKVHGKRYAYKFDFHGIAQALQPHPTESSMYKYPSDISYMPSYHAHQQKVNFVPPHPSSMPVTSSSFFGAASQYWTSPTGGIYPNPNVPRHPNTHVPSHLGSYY
# Outline: (§1)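 Binding signal is given per hexamer as its read frequency for a factor divided by its frequency in the tag-only sample. GST-fused human transcription factors were expressed in yeast, captured on glutathione beads, barcoded with DNA and pooled with that sample, then incubated with 200 nmole of a 16-mer random double-stranded DNA library in Tris/NaCl/DTT/glycerol buffer for 30 min at room temperature. The pools were then washed, crosslinked, proximity-ligated, amplified by PCR and sequenced on an Illumina NextSeq500.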
# ELK1 = target: T2, ELK1 (Homo sapiens, UniProt P19419 1-428); conditions: protein: recombinant; tags: N-terminal GST; dsDNA, one strand shown
# T2 sequence: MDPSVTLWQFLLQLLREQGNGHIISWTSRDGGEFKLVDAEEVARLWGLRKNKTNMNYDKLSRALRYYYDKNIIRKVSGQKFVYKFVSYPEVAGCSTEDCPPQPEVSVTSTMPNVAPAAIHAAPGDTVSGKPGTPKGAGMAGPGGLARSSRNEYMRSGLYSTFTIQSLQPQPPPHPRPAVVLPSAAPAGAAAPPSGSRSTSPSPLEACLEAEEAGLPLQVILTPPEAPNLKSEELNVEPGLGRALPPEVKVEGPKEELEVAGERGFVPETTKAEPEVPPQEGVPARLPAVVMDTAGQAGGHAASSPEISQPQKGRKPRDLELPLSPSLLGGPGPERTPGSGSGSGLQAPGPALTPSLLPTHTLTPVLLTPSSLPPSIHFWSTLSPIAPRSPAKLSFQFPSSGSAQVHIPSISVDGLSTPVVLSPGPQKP
# Outline: as §1
# GABPA = target: T3, GABPA (Homo sapiens, UniProt Q06546 1-454); conditions: protein: recombinant; tags: N-terminal GST; dsDNA, one strand shown
# T3 sequence: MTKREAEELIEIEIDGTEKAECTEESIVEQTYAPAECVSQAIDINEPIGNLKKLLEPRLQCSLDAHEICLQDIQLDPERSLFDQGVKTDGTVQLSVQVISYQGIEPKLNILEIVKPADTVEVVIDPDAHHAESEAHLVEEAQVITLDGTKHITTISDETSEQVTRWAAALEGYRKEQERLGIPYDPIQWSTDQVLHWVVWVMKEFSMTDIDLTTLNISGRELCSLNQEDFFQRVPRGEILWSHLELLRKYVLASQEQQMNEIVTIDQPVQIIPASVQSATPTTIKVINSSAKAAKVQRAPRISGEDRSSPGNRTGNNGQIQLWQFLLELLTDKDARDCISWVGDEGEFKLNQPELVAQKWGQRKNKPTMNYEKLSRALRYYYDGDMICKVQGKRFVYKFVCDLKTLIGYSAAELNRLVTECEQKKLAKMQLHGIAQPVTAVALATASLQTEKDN
# Outline: as §1
# ERG = target: T4, ERG (Homo sapiens, UniProt P11308 1-479); conditions: protein: recombinant; tags: N-terminal GST; dsDNA, one strand shown
# T4 sequence: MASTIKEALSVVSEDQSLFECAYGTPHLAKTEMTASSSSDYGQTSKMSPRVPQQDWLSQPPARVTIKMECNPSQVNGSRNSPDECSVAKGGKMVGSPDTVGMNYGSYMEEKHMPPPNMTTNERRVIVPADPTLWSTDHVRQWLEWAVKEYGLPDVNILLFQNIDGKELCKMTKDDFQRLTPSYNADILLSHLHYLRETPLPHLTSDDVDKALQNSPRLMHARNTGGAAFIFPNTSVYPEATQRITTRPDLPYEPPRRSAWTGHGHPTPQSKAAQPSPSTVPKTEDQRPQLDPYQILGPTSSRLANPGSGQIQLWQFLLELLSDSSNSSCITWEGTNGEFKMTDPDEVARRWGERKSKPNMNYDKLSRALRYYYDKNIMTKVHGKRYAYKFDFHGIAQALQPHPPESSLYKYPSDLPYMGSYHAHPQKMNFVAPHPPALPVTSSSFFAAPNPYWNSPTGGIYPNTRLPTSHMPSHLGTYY
# Outline: as §1
# ELF1 = ELF1 (Homo sapiens, UniProt P32519 1-619); conditions: protein: recombinant; tags: N-terminal GST; dsDNA, one strand shown
# Chain of ELF1 (P32519 whole entry): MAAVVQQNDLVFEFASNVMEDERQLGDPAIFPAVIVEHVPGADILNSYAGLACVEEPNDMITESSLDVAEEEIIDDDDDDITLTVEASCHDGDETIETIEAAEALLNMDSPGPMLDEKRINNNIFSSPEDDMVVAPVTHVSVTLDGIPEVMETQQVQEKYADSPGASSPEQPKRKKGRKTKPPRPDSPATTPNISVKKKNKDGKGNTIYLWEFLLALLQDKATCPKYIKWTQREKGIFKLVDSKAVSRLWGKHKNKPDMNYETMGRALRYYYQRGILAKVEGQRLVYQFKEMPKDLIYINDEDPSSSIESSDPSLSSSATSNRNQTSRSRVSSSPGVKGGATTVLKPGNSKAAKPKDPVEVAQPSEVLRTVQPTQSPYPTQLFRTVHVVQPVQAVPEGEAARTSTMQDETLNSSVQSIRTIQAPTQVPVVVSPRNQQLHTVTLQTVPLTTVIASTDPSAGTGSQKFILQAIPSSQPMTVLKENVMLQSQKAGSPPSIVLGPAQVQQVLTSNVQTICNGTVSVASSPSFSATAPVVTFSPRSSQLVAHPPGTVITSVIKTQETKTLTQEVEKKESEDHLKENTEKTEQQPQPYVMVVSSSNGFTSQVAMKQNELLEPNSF
# Outline: as §1
# EHF = target: T5, EHF (Homo sapiens, UniProt Q9NZC4 1-300); conditions: protein: recombinant; tags: N-terminal GST; dsDNA, one strand shown
# T5 sequence: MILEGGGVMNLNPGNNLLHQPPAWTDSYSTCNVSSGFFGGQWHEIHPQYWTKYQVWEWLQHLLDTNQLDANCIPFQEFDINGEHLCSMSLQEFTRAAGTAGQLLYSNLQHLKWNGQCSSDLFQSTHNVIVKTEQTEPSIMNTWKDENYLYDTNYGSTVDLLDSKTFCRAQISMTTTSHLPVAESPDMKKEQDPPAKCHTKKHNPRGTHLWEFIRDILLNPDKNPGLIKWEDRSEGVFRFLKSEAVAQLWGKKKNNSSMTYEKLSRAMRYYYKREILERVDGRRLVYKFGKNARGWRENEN
# Outline: as §1
# SPI1 = SPI1 (Homo sapiens, UniProt P17947 1-270); conditions: protein: recombinant; tags: N-terminal GST; dsDNA, one strand shown
# Outline: as §1
# SPIB = SPIB (Homo sapiens, UniProt Q01892 1-262); conditions: protein: recombinant; tags: N-terminal GST; dsDNA, one strand shown
# Chain of SPIB (Q01892 whole entry): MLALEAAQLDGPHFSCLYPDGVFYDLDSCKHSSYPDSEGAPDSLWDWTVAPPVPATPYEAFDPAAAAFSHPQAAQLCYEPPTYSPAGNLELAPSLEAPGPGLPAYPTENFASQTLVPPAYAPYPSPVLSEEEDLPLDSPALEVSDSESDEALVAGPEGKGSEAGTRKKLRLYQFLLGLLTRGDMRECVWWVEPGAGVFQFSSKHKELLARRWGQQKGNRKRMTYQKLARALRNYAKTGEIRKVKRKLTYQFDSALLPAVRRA
# Outline: as §1
# ELK3 = target: T6, ELK3 (Homo sapiens, UniProt P41970 1-407); conditions: protein: recombinant; tags: N-terminal GST; dsDNA, one strand shown
# T6 sequence: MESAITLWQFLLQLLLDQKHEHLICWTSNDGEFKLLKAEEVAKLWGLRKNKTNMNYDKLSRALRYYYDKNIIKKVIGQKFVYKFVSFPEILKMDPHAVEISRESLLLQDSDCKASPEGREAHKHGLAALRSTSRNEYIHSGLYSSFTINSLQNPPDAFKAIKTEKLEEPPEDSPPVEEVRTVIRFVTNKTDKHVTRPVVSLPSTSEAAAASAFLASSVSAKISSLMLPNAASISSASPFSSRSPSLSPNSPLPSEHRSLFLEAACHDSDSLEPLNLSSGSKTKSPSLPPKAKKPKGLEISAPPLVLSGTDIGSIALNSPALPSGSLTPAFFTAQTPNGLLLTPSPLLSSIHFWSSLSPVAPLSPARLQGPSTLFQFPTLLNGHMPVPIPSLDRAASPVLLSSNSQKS
# Outline: as §1
# FEV = target: T7, FEV (Homo sapiens, UniProt Q99581 1-238); conditions: protein: recombinant; tags: N-terminal GST; dsDNA, one strand shown
# T7 sequence: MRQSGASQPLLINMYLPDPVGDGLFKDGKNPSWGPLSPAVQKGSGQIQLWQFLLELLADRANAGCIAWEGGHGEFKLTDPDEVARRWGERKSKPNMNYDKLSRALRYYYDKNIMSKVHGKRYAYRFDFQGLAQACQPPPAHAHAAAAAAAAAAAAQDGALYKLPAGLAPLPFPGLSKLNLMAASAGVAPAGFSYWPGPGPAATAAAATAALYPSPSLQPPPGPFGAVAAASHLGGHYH
# Outline: as §1
# ETV5 = ETV5 (Homo sapiens, UniProt P41161 1-510); conditions: protein: recombinant; tags: N-terminal GST; dsDNA, one strand shown
# Chain of ETV5 (P41161 whole entry): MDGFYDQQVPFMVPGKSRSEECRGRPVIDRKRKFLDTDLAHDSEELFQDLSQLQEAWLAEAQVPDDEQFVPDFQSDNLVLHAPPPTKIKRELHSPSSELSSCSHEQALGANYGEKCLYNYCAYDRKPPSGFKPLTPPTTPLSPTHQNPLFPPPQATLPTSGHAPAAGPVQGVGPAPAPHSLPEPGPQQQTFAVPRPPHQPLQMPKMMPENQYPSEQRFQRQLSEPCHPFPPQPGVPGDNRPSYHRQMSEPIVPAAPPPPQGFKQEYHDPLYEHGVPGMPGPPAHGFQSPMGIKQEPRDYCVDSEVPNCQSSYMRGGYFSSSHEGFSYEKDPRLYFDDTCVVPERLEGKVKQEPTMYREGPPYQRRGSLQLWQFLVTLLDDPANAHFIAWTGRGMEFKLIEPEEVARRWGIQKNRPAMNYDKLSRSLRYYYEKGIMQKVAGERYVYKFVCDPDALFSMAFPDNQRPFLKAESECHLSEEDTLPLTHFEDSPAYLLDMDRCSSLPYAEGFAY
# Outline: as §1
# HSF1 = HSF1 (Homo sapiens, UniProt Q00613 1-529); conditions: protein: recombinant; tags: N-terminal GST; chain copies: 3; dsDNA, one strand shown
# Chain of HSF1 (Q00613 whole entry): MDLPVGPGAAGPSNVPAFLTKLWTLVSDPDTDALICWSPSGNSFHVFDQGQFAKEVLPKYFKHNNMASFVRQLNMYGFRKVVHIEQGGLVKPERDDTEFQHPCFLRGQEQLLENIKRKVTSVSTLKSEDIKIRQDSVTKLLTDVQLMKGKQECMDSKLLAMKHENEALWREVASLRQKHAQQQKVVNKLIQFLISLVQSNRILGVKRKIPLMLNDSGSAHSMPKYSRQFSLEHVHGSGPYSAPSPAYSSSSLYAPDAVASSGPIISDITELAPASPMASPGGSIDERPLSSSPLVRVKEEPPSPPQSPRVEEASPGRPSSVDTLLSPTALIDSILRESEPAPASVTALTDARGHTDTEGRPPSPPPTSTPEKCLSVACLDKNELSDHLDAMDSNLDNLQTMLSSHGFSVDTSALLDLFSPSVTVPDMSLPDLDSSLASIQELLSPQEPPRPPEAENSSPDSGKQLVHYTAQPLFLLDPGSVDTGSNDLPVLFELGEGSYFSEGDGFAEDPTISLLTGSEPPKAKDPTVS
# Outline: as §1
# SPIC = target: T8, SPIC (Homo sapiens, UniProt Q8N5J4 1-248); conditions: protein: recombinant; tags: N-terminal GST; dsDNA, one strand shown
# T8 sequence: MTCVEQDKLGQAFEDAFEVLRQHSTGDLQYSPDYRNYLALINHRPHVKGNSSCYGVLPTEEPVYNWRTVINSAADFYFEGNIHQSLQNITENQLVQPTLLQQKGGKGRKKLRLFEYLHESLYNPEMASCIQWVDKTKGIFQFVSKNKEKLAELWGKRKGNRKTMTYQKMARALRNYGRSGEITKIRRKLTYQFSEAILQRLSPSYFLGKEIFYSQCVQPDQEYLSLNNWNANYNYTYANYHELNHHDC
# Outline: as §1
# ELF4 = ELF4 (Homo sapiens, UniProt Q99607 1-663); conditions: protein: recombinant; tags: N-terminal GST; dsDNA, one strand shown
# Chain of ELF4 (Q99607 whole entry): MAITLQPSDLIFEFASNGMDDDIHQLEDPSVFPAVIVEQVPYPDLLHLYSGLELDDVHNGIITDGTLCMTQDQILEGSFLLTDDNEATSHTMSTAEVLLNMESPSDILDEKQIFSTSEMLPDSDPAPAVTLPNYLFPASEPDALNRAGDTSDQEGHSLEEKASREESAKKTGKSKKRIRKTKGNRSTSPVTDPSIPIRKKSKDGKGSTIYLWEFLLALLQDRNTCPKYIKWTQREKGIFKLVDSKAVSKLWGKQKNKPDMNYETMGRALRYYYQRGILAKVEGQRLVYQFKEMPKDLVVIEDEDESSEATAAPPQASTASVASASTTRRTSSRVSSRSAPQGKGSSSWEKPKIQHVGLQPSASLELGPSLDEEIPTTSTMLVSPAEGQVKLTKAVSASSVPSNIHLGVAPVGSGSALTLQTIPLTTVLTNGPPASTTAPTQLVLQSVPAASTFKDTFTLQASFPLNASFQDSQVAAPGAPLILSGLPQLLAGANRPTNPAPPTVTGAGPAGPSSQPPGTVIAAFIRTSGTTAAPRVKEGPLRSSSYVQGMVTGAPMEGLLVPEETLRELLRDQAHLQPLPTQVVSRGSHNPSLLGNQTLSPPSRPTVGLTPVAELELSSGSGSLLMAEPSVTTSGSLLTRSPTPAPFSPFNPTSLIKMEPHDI
# Outline: as §1
# ELK4 = target: T9, ELK4 (Homo sapiens, UniProt P28324-2 1-405); conditions: protein: recombinant; tags: N-terminal GST; dsDNA, one strand shown
# T9 sequence: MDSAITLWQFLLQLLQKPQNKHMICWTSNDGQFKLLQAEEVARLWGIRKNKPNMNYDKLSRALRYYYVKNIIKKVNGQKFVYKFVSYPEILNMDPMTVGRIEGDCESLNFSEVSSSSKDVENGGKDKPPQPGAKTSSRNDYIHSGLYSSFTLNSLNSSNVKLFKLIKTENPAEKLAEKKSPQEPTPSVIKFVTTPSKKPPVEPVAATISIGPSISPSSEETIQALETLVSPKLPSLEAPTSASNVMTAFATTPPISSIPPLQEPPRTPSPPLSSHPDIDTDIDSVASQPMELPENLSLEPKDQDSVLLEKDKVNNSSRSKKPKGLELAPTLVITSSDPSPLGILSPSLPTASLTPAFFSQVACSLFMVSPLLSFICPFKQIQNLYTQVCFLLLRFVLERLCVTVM
# Outline: as §1
# ETV2 = target: T10, ETV2 (Homo sapiens, UniProt O00321 1-342); conditions: protein: recombinant; tags: N-terminal GST; dsDNA, one strand shown
# T10 sequence: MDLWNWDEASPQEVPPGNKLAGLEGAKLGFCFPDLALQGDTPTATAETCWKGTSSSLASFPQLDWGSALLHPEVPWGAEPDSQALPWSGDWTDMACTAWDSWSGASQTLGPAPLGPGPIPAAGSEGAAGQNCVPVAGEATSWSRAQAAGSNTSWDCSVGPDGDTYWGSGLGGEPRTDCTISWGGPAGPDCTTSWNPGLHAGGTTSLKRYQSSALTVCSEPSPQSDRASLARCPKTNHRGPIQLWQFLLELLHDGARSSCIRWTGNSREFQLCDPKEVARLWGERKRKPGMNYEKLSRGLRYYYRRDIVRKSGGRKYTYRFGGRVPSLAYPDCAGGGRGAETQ
# Outline: as §1
# ELF3 = target: T11, ELF3 (Homo sapiens, UniProt P78545 1-371); conditions: protein: recombinant; tags: N-terminal GST; dsDNA, one strand shown
# T11 sequence: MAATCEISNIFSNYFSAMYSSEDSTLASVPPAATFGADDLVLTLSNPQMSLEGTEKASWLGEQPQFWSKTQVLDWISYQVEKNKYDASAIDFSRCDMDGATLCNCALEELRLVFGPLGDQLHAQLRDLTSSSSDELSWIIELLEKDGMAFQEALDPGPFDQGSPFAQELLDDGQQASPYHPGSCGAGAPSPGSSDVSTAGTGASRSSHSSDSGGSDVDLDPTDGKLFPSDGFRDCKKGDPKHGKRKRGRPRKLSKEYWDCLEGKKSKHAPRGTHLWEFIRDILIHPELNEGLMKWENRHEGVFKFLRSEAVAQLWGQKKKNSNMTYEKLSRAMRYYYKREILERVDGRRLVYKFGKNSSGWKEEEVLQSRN
# Outline: as §1
# CRX = CRX (Homo sapiens, UniProt O43186 1-299); conditions: protein: recombinant; tags: N-terminal GST; dsDNA, one strand shown
# Chain of CRX (O43186 whole entry): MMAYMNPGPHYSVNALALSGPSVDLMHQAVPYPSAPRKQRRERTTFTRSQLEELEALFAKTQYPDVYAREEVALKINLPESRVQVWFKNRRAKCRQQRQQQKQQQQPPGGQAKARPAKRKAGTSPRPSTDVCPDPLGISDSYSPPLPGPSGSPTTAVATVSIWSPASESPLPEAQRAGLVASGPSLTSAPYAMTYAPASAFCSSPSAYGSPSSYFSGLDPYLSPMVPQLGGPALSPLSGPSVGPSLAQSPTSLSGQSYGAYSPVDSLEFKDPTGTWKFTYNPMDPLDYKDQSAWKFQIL
# Outline: as §1
# ETV1 = ETV1 (Homo sapiens, UniProt P50549 1-477); conditions: protein: recombinant; tags: N-terminal GST; dsDNA, one strand shown
# Chain of ETV1 (P50549 whole entry): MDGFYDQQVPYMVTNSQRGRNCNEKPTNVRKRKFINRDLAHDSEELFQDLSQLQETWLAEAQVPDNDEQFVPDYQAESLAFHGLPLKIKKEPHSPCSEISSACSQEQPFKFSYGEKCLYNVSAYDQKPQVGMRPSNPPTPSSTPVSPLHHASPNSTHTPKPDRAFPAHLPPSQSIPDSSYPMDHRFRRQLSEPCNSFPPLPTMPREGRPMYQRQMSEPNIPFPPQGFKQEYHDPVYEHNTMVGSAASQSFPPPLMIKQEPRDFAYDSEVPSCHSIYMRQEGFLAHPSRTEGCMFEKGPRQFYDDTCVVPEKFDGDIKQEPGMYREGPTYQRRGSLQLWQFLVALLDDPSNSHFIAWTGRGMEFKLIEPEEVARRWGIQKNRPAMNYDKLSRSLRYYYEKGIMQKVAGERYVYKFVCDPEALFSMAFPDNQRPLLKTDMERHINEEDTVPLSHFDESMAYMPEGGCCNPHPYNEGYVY
# Outline: as §1
sequence,measurement,setting,value
AATGCG,binding signal,FLI1,"1.24 fold enrichment (6-mer frequency, TF over GST control)"
same,binding signal,ELK1,"1.27 fold enrichment (6-mer frequency, TF over GST control)"
same,binding signal,GABPA,"1.27 fold enrichment (6-mer frequency, TF over GST control)"
same,binding signal,ERG,"1.23 fold enrichment (6-mer frequency, TF over GST control)"
same,binding signal,ELF1,"1.21 fold enrichment (6-mer frequency, TF over GST control)"
same,binding signal,EHF,"1.32 fold enrichment (6-mer frequency, TF over GST control)"
same,binding signal,SPI1,"1.58 fold enrichment (6-mer frequency, TF over GST control)"
same,binding signal,SPIB,"1.31 fold enrichment (6-mer frequency, TF over GST control)"
same,binding signal,ELK3,"1.29 fold enrichment (6-mer frequency, TF over GST control)"
same,binding signal,FEV,"1.27 fold enrichment (6-mer frequency, TF over GST control)"
same,binding signal,ETV5,"1.2 fold enrichment (6-mer frequency, TF over GST control)"
same,binding signal,HSF1,"1.13 fold enrichment (6-mer frequency, TF over GST control)"
same,binding signal,SPIC,"1.22 fold enrichment (6-mer frequency, TF over GST control)"
same,binding signal,ELF4,"1.33 fold enrichment (6-mer frequency, TF over GST control)"
same,binding signal,ELK4,"1.25 fold enrichment (6-mer frequency, TF over GST control)"
same,binding signal,ETV2,"1.34 fold enrichment (6-mer frequency, TF over GST control)"
same,binding signal,ELF3,"1.43 fold enrichment (6-mer frequency, TF over GST control)"
same,binding signal,CRX,"1.36 fold enrichment (6-mer frequency, TF over GST control)"
same,binding signal,ETV1,"1.3 fold enrichment (6-mer frequency, TF over GST control)"
